Bioassay records: PubChem BioAssay, several laboratories
Rows were chosen to be rich in hits. Some 3.1% of all compounds tested hit in one or more screens of this group.
LMP1 NFkB inh: Epstein-Barr LMP1 NF-kappaB reporter inhibition; LMP1-induced NF-kappaB luciferase reporter cells, luminescence; inhibition, % at 12.5 µM; 350,000 tested, 0.69% active; in the data active = inhibition above about 41%; inconclusive = no clear call, values can overlap the other calls;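 note: 0% = neutral control wells and 100% = reference inhibitor control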
LGR2 inh: inhibitors of bursicon-induced Drosophila LGR2 receptor cAMP signaling | HEK293 LGR2, CRE-luciferase, bursicon-stimulated, 4 h | inhibition, % at 9.99 µM | 380,000 tested, 0.35% active | AID 720647;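 active = drop in luminescence signal, shown as inhibition above about 50% in the replicate tests, limit read from the data, passing the limit was not always enough; inconclusive = probably only some replicates passing the limit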;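 note: agonist challenge used bursicon conditioned medium at about half maximal strength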
TWEAK-Fn14 inh: blocks TWEAK-Fn14 interaction in a reporter cell assay; TWEAK-stimulated Fn14 reporter cells, luciferase luminescence, 8 h; inhibition, % at 10 µM; 360,000 tested, 2% active; AID 1159606; in the data active = inhibition above about 50%
EWS-Fli inh: inhibitors of EWS/Fli oncoprotein transcriptional activity. A673 NR0B1-luciferase reporter, viability-normalised. inhibition, % at 12.6 µM. 350,000 tested, 0.67% active. AID 651661;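 active = mean inhibition of at least 50% after viability correction, with every replicate also passing that limit; inconclusive = mean reaches 50% but only one of two replicates passes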;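 note: firefly luciferase signal divided by Alamar Blue viability fluorescence both relative to DMSO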
TROY signal inh: TROY signaling inhibition | inhibition, % at 10 µM | 360,000 tested, 0.98% active | Q293 LMP1-TROYcd NF-kB luciferase reporter, 4 h | AID 1347056;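 active = compounds whose plate-normalised and pattern-corrected inhibition of the luciferase reporter signal at the single screening dose is 50% or more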
PAX8 inh HTS: lowers PAX8-driven luciferase in RMG-I cells; 360,000 tested, 1.2% active; inhibition, % at 12.6 µM; RMG-I TPO-luciferase reporter, SteadyGlo, 24 h;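 active = mean replicate inhibition at least 60% with every replicate also reaching 60%; inconclusive = only one of the two criteria is met; inactive = mean below 60% and not all replicates reaching 60%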;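 note: luciferase light reporting Pax8 driven TPO promoter activity; plate controls were median of neutral control wells for no effect and mitoxantrone controls for full effect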
* marks the source's active call; other numbers are inactive results; u = inconclusive; x = not tested or not shown.

SMILES	LMP1 NFkB inh	LGR2 inh	TWEAK-Fn14 inh	EWS-Fli inh	TROY signal inh	PAX8 inh HTS
COc1ccc2c3c(n(C)c2c1)[C@@H](CO)NCC31CCN(C(=O)Nc2ccc(F)cc2F)CC1	x	3.8	x	4.7	x	7.6
Cc1ccccc1NC(=O)Cn1cnc2c1c(=O)n(C)c(=O)n2C	2.5	x	11.9	x	11.2	x
CO[C@@H]1CN(C)C(=O)c2ccc(NC(=O)NC(C)C)cc2OC[C@@H](C)N(Cc2cncnc2)C[C@H]1C	x	-10.2	x	3.5	x	x
Cc1cc(-c2nnc(SCC(=O)Nc3nc(-c4ccc(Cl)cc4)cs3)o2)no1	-19.8	23.1	83.4*	-18.5	8.0	-21.2
O=C(/C=C/c1ccccc1)CC(O)(c1ccccc1)C(F)(F)C(F)F (stereo unspecified)	-1.6	u	68.5*	65.6*	63.9*	x
O=C(CCCN1C(=O)/C(=C\c2ccco2)SC1=S)Nc1ccc2ccccc2c1	-1.1	-2.5	59.0*	-38.2	17.2	4.0
CCCC(=O)N1CCC2(CC1)CN(S(C)(=O)=O)[C@H](CO)c1c2c2ccc(OC)cc2n1C	x	-10.5	x	-4.2	x	x
O=C(CC1SC(=Nc2ccc(OC(F)F)cc2)N(CCN2CCOCC2)C1=O)Nc1ccccc1 (stereo unspecified)	-0.4	-1.2	-21.0	8.5	-13.8	64.4*
CC(C)CC#Cc1ccc([C@H]2[C@H](CO)N3C(=O)CN(C(=O)NC4CCCC4)C[C@@H]23)cc1	x	-0.8	x	-2.8	x	x
CCCNC(=O)c1ccc(-c2nc3ccccc3s2)s1	-18.3	x	51.7*	x	x	x
O=C(CCCN1C(=O)/C(=C/c2ccccc2Cl)SC1=S)NNC(=O)c1ccccc1	23.4	29.6	70.0*	44.6	56.7*	26.3
C[C@@H]1CN([C@H](C)CO)C(=O)Cc2cc(NC(=O)Cn3cnnn3)ccc2O[C@H]1CN(C)Cc1ccc(C(=O)Nc2ccccc2N)cc1	x	-23.8	x	-9.0	x	-18.4
COc1ccc2c3c([nH]c2c1)[C@@H](CO)NCC31CCN(C(=O)c2ccccc2)CC1	x	-14.6	x	-7.7	x	x
CN(C)CCN(Cc1ccco1)S(=O)(=O)c1csc(C(N)=O)c1	0.3	7.5	10.5	x	-10.5	-4.2
CC(=O)c1ccc(N2CCC(c3cc(-c4ccc(Cl)cc4)n[nH]3)CC2)c([N+](=O)[O-])c1	-1.8	x	62.0*	x	48.5	x
Cc1ccc(Nc2nc(NCCO)c3ccccc3n2)cc1C	-0.6	u	-0.9	-26.2	5.8	-21.0
COc1cccc(-c2nc(-c3ccccn3)no2)c1OC	-8.4	x	-2.4	x	-37.6	-186.3
N#C[C@H]1[C@H](c2ccc(C#CC3CCCC3)cc2)[C@@H](CO)N1C(=O)Nc1ccc(F)cc1	x	30.9	x	11.1	x	88.3*
Cc1cc(C)c(C#N)c(SCC(=O)Nc2ccccc2C(N)=O)n1	1.1	x	10.3	x	59.9*	x
COc1ccc(-c2ccc3c(c2)[C@@H]2[C@@H](CCN2S(=O)(=O)c2ccccc2F)[C@@H](CO)N3C)cc1	x	6.4	x	-6.4	x	-17.3
O=c1[nH]c(=O)c2cc([N+](=O)[O-])cc([N+](=O)[O-])c2[nH]1	24.2	46.1	6.6	2.5	67.8*	15.4
C[C@H](CO)N1C[C@H](C)[C@H](CN(C)C(=O)NC2CCCCC2)Oc2ccc(NS(=O)(=O)c3cn(C)cn3)cc2C1=O	x	2.1	x	5.5	x	x
C=CC[C@]1(C(=O)N2CCOCC2)COC(c2ccc(OCCCO)cc2)=N1	x	x	x	-6.4	x	x
CN(CCc1ccccc1)C(=O)c1ccc(NC(=O)Cc2ccc(NC(=O)C3CCCN(C(=O)CCc4ccccc4)C3)cc2)cc1 (stereo unspecified)	30.3	3.3	58.3*	26.5	22.5	45.2
COc1ccc(/C=C(\NC(=O)c2ccc(OC)cc2)C(=O)Nc2cccc(C(=O)O)c2)cc1	3.2	-9.2	-2.7	-6.2	-23.1	-8.1
SMILES	LMP1 NFkB inh	LGR2 inh	TWEAK-Fn14 inh	EWS-Fli inh	TROY signal inh	PAX8 inh HTS
Cc1nn(-c2nc3ccccc3[nH]2)c(=O)c2ccccc12	81.3*	103.1*	105.4*	88.0*	91.6*	105.3*
CC(C)C[C@H](NC(=O)c1nc[nH]c1C(=O)N[C@@H](CCCCNC(=O)OC(C)(C)C)C(=O)OC(C)(C)C)C(=O)OC(C)(C)C	-1.1	x	19.9	36.9	2.3	101.6*
CS(=O)(=O)c1cnc(-c2ccccc2)nc1Sc1ccc(F)cc1	2.8	-19.8	12.5	-3.7	-5.2	20.6
C[C@H]1CN([C@@H](C)CO)C(=O)Cc2cc(NC(=O)Nc3ccccc3)ccc2O[C@H]1CN(C)Cc1ccc(C(=O)Nc2ccccc2N)cc1	x	-12.0	x	38.2	x	7.7
O=C(COc1ccc2ccccc2c1)NNC(=O)Cc1ccccc1	5.6	x	15.3	-0.4	-5.1	-18.3
CC1(C)N=C(N)N=C(N)N1CCCCc1ccccc1	22.3	-9.7	11.9	45.5	14.0	72.6*
COc1ccc2c3c(n(C)c2c1)[C@@H](CO)N(Cc1ccccc1OC)CC31CN(CC2CC2)C1	x	0.0	x	-6.7	x	x
Cc1sc(NC(=O)Cc2ccc3c(c2)OCO3)nc1-c1ccc2c(c1)CCN2C(=O)c1ccccc1F	8.2	16.2	50.9*	x	-8.3	14.8
CC(C)(c1ccccc1)c1ccc(OCC(O)CNC2CCN(Cc3ccccc3)CC2)cc1 (stereo unspecified)	-13.1	104.1*	-69.2	25.5	21.0	79.9*
CN(C)CC(=O)N[C@H]1C[C@@H]2O[C@H](CO)CC[C@@H]2O[C@@H]1CCc1ccc(C2=CCCCC2)cc1	x	x	x	-8.6	x	12.9
COc1cccc(/C=N/n2c(C3CCCCC3)n[nH]c2=S)c1O	1.0	0.6	60.3*	10.1	11.5	-3.1
COc1ccc(S(=O)(=O)N(C)C[C@@H]2Oc3ccc(NC(=O)C4CCCCC4)cc3C(=O)N([C@@H](C)CO)C[C@H]2C)cc1	x	-10.9	x	-1.7	x	x
CCOc1ccc(N(CC(=O)Nc2cccc(C)c2C)S(=O)(=O)c2c(C)[nH]c(=O)[nH]c2=O)cc1	-6.0	6.1	-8.0	-6.4	-21.6	7.1
CN(C)/N=C/C=C1\CCC/C(=C\c2ccc(F)c(F)c2)C1=O	-96.7	24.6	87.4*	-39.1	-13.2	-50.3
O=C(O)C[C@H]1C[C@H]2c3cc(NC(=O)c4ccc5c(c4)OCO5)ccc3O[C@H]2[C@@H](CO)O1	x	8.6	x	-1.6	x	0.5
Cc1ccc(Nc2nc(N)c3ccccc3n2)cc1Cl	-39.7	71.9*	68.0*	23.6	16.2	-23.3
CCC(=O)N1CC2(CCN(C(=O)Nc3ccc(F)cc3)CC2)c2c([nH]c3cc(OC)ccc23)[C@H]1CO	x	-3.3	x	x	x	-8.8
CC(C)CCNC(=O)CN(C(=O)CCC(=O)Nc1nccs1)c1ccc2c(c1)OCCO2	16.8	6.7	78.3*	26.7	68.9*	0.6
O=C1C(Cl)=C(NCCCO)C(=O)c2ccccc21	-3.0	x	-23.4	x	-26.1	x
O=c1c2cnn(-c3ccccc3)c2nc(-c2ccco2)n1-c1ccccc1	5.8	x	54.6*	x	16.4	x
